Measured values from PubChem BioAssay (NCATS).
Records with an inconclusive call do not appear. Activity calls are given as the source filed them. Calls come from the whole dose curve; as a rule, active = well fitted inhibition curve with a large enough effect; inconclusive = small, poorly fitted or top-dose-only effect; inactive = flat fitted curve, though single readings scatter. Starred links: 1 amine or outer side, 2 acyl side, 3 side chain; linkers in the order of their positions; H or OH if unused. Positions of bridges follow the written chain, without caps; N, C: chain ends. Non-standard residues stand in square brackets, D forms with d. Residues, ends and D or L forms follow the SMILES beside them. Chains are numbered I, II in the order given. Actinocin(9to1) = Cc1c2oc3c(C)ccc(C(=O)[*:1])c3nc-2c(C(=O)[*:2])c(N)c1=O; NMeV = CN[CH](C(=O)O)C(C)C; Sar = CNCC(=O)O

Test: BET inhibitor-based combinations targeting novel dependencies in MECOM-rearranged (r) AML: AML-194 cell line (AID 2202237; note: nearly all actives have a fitted effect of over 40% in size)
Settings: AML-194 (MECOM-r AML) viability, CellTiter-Glo, 48 h; series mostly up to 46 µM
In short: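 Here, 11-point titrations of each agent were applied to 500 seeded cells and incubated 48 hr; CellTiter-Glo signal, scaled against DMSO and empty wells, was integrated as AUC, then Z-scored within the individual line.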
Potency is the fitted concentration of half-maximal effect.

Question: For `CC1(C)CCC2(CC1)N[C@@H](C(=O)N[C@@H]1CC[C@@H](C(N)=O)OC1)[C@H](c1ccnc(Cl)c1F)[C@]21C(=O)Nc2cc(Cl)ccc21`, which Potency is on record?
Answer: The Potency was 0.637 µM (active).

Question: With `CN1C(=O)[C@@H](NC(=O)c2n[nH]c(Cc3ccccc3)n2)COc2ccccc21` as the compound, how does the Potency read?
Answer: Its Potency is “inactive”.

Question: With `CC(C)(O)CC[C@@H](O)[C@](C)(O)[C@H]1CC[C@@]2(O)C3=CC(=O)[C@@H]4C[C@@H](O)[C@@H](O)C[C@]4(C)[C@H]3CC[C@]12C` as the compound, how does the Potency read?
Answer: The Potency was “inactive”.

Question: With `N#Cc1ccc(-c2c(-c3ncn[nH]3)sc(N3CCOCC3)c2C#N)c(F)c1` as the compound, how does the Potency read?
Answer: Its Potency is 3.32 µM (active).

Question: With `Cc1ccc(-c2nn(C(C)(C)CNC(=O)c3ccncc3)c3ncnc(N)c23)cc1` as the compound, how does the Potency read?
Answer: The Potency was 7.42 µM (active).

Question: For `Cc1c(-c2c(-c3ccc(F)o3)sc3ncnc(O[C@@H](Cc4ccccc4OCc4ccnn4CC(F)(F)F)C(=O)O)c23)ccc(OCCN2CCN(C)CC2)c1Cl`, which Potency is on record?
Answer: The Potency was 4.68 µM (active).

Question: With `Cc1c2oc3c(C)ccc(C(=O)NC4C(=O)NC(C(C)C)C(=O)N5CCCC5C(=O)N(C)CC(=O)N(C)C(C(C)C)C(=O)OC4C)c3nc-2c(C(=O)NC2C(=O)NC(C(C)C)C(=O)N3CCCC3C(=O)N(C)CC(=O)N(C)C(C(C)C)C(=O)OC2C)c(N)c1=O` (stereo not drawn) (I: TVP[Sar][NMeV] / II: TVP[Sar][NMeV]; ester I:1-I:C, II:1-II:C; linker I:N-II:N via Actinocin(9to1); configuration not given here) as the compound, how does the Potency read?
Answer: Its Potency is 0.0115 µM (active).

Question: For `O=C(O)c1cccnc1`, which Potency is on record?
Answer: Its Potency is “inactive”.
